FMDV inh: antivirals against foot and mouth disease virus; FMDV antiviral cell-based qHTS; Potency, µM (series often up to 57.9 µM), inactives show at the top dose activity change, negative = inhibition, most hits filed as inhibitors; 410,000 tested, 1.2% active; calls by dose curve; tested in HEK293T cells; also: read-out not given here; potency is read from the fitted curve at half-maximal effect; nearly all actives have a fitted effect of over 45% in size
HCMV inh: inhibitors of human cytomegalovirus; HFF cells, HCMV-luciferase reporter, 72 h; hits give low values; activity change, negative = inhibition, % at 57.5 µM; 410,000 tested, 4.5% active; in the data active = activity change below about -60%; inconclusive = no clear call, values can overlap the other calls; inactive = above about -39%
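Inhibition of viral replication was scored as loss of reporter luminescence in HFFs infected with HCMV-luciferase (MOI 1 PFU/cell) for 72 h; compounds tested at 2 doses, normalized to buffer and Salinomycin controls.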
Lassa entry inh: blocks Lassa virus binding to or entry into cells | Potency, µM (doses to about 37.9 µM), without a hit: top-dose activity change, negative = inhibition, actives largely listed as inhibitors | 300,000 tested, 1.2% active | Lassa virus pseudotype entry inhibition, cell reporter; calls by dose curve; tested in HEK293 cells; also: potency is read from the fitted curve at half-maximal effect; nearly all actives have a fitted effect of over 50% in size
HCV inh: inhibitors of hepatitis C virus infection; Huh7.5.1 HCVcc-Cre infection, luciferase reporter, 44 h; Potency, µM (top dose mostly 41.8 µM), for inactives: at the top dose activity change, negative = inhibition, hits mostly inhibitors; 340,000 tested, 3.4% active; AID 651820; active = well fitted inhibition curve with a large enough effect; inconclusive = small, poorly fitted or top-dose-only effect, or another doubt; inactive = no such curve, though single readings can be large or run the other way; also: potency is read from the fitted curve at half-maximal effect
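Antiviral activity was scored by luciferase reporter output from cells infected with HCVcc-Cre (~0.5 moi) in presence of compound, 44 h infection period, cells seeded 1,000/well 4 h prior.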
MARV entry inh: blocks Marburg virus binding to or entry into cells; Marburg virus pseudotyped entry inhibition, cell reporter; Potency, µM (doses to about 37.8 µM), for inactives: top-dose activity change, negative = inhibition, most hits filed as inhibitors; 300,000 tested, 1.8% active; calls by dose curve; tested in HEK293 cells; also: potency is read from the fitted curve at half-maximal effect
* = called active by the depositor; ? = inconclusive; / = no result shown; [ ] = dose if it differs, or a comment. Compounds with a hit are over-represented: about 7.9% of the library has one in this group of screens. % is scaled to controls: 0 for no effect and ±100 for the full control effect.

SMILES	FMDV inh	HCMV inh	Lassa entry inh	HCV inh	MARV entry inh
Cc1ccc(NC(=O)c2ccc(=O)[nH]c2)cc1S(=O)(=O)N1CCCCC1	4%	13	/	1%	/
CCOc1ccc(C(NC(=O)CC)c2c(O)ccc3ccccc23)cc1 (stereo not given)	12%	23	/	15%	/
CC(C)C[C@H]1CN=C(Nc2ccccc2)N1CCCC1CCCC1	?	-70*	/	?	/
N#Cc1nc(Cc2ccccc2)oc1N1CCN(c2ccccc2)CC1	/	-18	?	1%	?
COC(=O)c1cccc(NC(=O)c2ccc3c(c2)C(=O)N(C(C)(C)C)C3=O)c1	-25%	4	2%[46.1 µM]	?	-1%[46.1 µM]
O=C(CCN1C(=O)/C(=C/c2ccccc2)SC1=S)Nc1cccnc1	-13%	-24	?	-5%	?
Cc1cc(Cl)ccc1OCC(=O)N/N=C/c1ccncc1	6%	-21	3%	-5%	-30%[46.1 µM]
O=C(Nc1c2c(nn1-c1ccc(Cl)cc1)CS(=O)(=O)C2)c1ccc(Br)cc1	?	-76*	?	/	/
C[C@@H]1CN(C2CCN(S(=O)(=O)c3ccc4ccccc4c3)CC2)C[C@H](C)O1	/	/	/	/	-29%
COc1ccc(C(=O)CN(CCC(=O)O)S(=O)(=O)c2ccc([N+](=O)[O-])cc2)cc1	2%	-4	/	5%	/
O=C1SC(c2ccccc2)=C/C1=C\N1CCCCC1	/	100	5%	11µM*	28%
CC1CC(Nc2ccccc2)c2ccccc2N1C(=O)c1ccncc1 (stereo not given)	-3%	-9	-24%	4%	10µM*
O=C1C=CC(=O)c2c(O)c(CO)c(CO)c(O)c21	35µM*	-22	3%	14%	?
COc1cccc(/C=C2/Sc3ccc(C(=O)NC4CC4)cc3NC2=O)c1	/	5	/	/	/
CN(Cc1nccs1)C(=O)c1cc(COc2cccc3cnccc23)on1	?	-75*	/	6.3µM*	/
COc1ccc(Cn2c(O)c(C=Nc3ccccc3)c3ccccc3c2=O)cc1	-12%	-63*	?	-5%	14%
Fc1ccc(Nc2nc(N3CCOCC3)c3ccccc3n2)cc1	?	-7	?	-4%	16µM*
CSc1nnc(CCNC(=O)c2ccc(-c3cccc(F)c3)cc2)n1-c1ccc(F)cc1	0%	/	/	/	/
Cc1ccnc(N2CCN(C(=O)CSc3nc4ccccc4nc3N3CCC(C)CC3)CC2)c1	10%	27	/	?	/
CCc1nnc(NC(=O)C(=O)c2cc(C)n(-c3ccccc3)c2C)s1	?	?	2%[46.1 µM]	/	0%[46.1 µM]
O=C(OC1CCCCC1=O)c1cc(S(=O)(=O)N2CCOCC2)ccc1F (stereo not given)	-24%	-5	16%[46.1 µM]	2%	-1%[46.1 µM]
O=C(O)CCC(=O)NNC(=O)CCCOc1ccc(Cl)cc1Cl	-7%	?	-5%	-17%	-5%
O=C1c2ccccc2C(=O)c2c1ncn2-c1ccccc1	-15%	-68*	-3%	?	?
CCCCN(C)CCNC(=O)c1ccc(Cn2c(=S)[nH]c3ccc(Br)cc3c2=O)cc1	43%	15	7%	11µM*	?
c1ccc2c(c1)ccc1[nH]c3c(c12)CCCC3	-3%	57	0.63µM*	?	0.5µM*
SMILES	FMDV inh	HCMV inh	Lassa entry inh	HCV inh	MARV entry inh
CC(C)(O)c1cc2ccc(C#CCCN3C(=O)c4ccccc4C3=O)cc2c(=O)o1	-5%	?	/	12%	/
CCOC(=O)N1CCC(NC(=S)Nc2ccc3nc(N4CCN(CC)CC4)cc(C)c3c2)CC1	-9%	-9	/	-23%	/
COc1ccccc1C(=O)N1CCCC(c2nc(SCCN3CCOCC3)ncc2C)C1 (stereo not given)	-2%	/	/	/	/
Cc1nn(Cc2ccccc2)c(C)c1NC(=O)CCCn1nc(C)c([N+](=O)[O-])c1C	-20%	9	?	30%	1%
O=C(CCc1nc(-c2ccccc2F)no1)Nc1cccnc1	-24%	27	/	-1%	/
CCOC(=O)c1ccccc1NC(=O)Cn1c(=O)n(Cc2nc(C)no2)c(=O)c2ccccc21	-19%	-8	28%[46.1 µM]	/	/
COc1ccc(NS(=O)(=O)c2cc(NC(=O)c3ccc(=O)[nH]c3)ccc2N2CCCC2)cc1	67%	-74*	/	?	/
